Compounds with a hit are over-represented: about 12% of the library has one in this group of screens.
JMJD2A Tudor – qHTS Assay for Inhibitors of JMJD2A-Tudor Domain | Potency, µM (doses to about 114 µM), hits mostly inhibitors | 4.4% of 390,000 active | Lysine-specific demethylase 4A (Homo sapiens), O75164 | AlphaScreen JMJD2A-Tudor / H3K4me3 peptide binding; further: nearly all actives have a fitted effect of over 50% in size
L3MBTL1 block – qHTS Assay for the Inhibitors of L3MBTL1; AID 485360, 2010; 0.66% of 230,000 active; Potency, µM (titrated, usually from 57.1 µM), most hits filed as inhibitors; AlphaScreen L3MBTL1–H3K9me1 peptide binding; further: nearly all actives have a fitted effect of over 60% in size
Target sequence (Q9Y468 whole entry, looked up): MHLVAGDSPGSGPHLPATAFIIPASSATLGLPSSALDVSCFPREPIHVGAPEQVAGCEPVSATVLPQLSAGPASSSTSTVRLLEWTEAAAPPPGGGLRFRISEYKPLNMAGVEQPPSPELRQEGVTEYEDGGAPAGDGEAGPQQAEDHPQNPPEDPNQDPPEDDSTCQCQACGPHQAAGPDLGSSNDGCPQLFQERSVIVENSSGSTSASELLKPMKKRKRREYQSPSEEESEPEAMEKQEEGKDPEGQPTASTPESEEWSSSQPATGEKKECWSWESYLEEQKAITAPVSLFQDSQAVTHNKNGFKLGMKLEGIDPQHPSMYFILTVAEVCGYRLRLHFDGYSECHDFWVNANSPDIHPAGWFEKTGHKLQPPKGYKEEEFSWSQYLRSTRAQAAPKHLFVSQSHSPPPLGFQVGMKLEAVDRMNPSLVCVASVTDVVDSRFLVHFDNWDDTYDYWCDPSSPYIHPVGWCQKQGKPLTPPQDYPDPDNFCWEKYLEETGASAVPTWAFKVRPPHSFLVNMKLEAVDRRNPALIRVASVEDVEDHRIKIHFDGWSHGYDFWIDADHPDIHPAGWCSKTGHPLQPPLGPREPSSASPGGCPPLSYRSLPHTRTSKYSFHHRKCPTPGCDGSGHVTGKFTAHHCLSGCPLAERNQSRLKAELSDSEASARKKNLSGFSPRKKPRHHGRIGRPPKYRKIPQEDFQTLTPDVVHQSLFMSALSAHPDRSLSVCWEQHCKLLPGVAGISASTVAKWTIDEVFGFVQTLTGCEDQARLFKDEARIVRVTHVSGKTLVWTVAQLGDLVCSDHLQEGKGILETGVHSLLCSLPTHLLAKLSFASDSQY
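First, the protein-peptide complex forms for 30 min at room temperature (L3MBTL1 50 nM, biotinylated H3K9me1 peptide 75 nM). Next, compounds are pin-transferred and incubated 30 min. Finally, AlphaScreen beads are added and read after 30 min.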
G9a block – qHTS Assay for Inhibitors of Histone Lysine Methyltransferase G9a; Histone-lysine N-methyltransferase EHMT2 (Homo sapiens), Q96KQ7; G9a H3K9 monomethylation, AlphaScreen, 2 h; Potency, µM (titrated, usually from 102 µM), usual class: inhibitors; 8.8% of 350,000 active; AID 504332, 2011; further: nearly all actives have a fitted effect of over 75% in size
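Chemiluminescent proximity detection of H3K9 monomethylation, read after 10 min bead incubation in the dark. Reaction: 20 nM G9a, 500 nM biotin-H3K9 peptide, 20 uM SAM cofactor, 2 h, room temperature, following 15 min enzyme-compound preincubation.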
BAZ2B block – qHTS Assay for Inhibitors of BAZ2B; Bromodomain adjacent to zinc finger domain protein 2B (Homo sapiens), Q9UIF8; AlphaScreen BAZ2B-H3K14Ac peptide displacement; Potency, µM (doses to about 114 µM), actives largely listed as inhibitors; 4.4% of 360,000 active; further: nearly all actives have a fitted effect of over 60% in size
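Complex of BAZ2B and biotin-H3K14Ac (50 nM apiece) forms over 30 min at RT, then faces library compounds up to 110 uM for another 30 min; AlphaScreen beads added, 20 min dark incubation, luminescence read.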
Sfp inh – qHTS Assay for Inhibitors of Bacillus subtilis Sfp phosphopantetheinyl transferase (PPTase); 3.5% of 310,000 active; Biochemical Sfp PPTase activity, qHTS; 4'-phosphopantetheinyl transferase ffp (Bacillus subtilis), Q9F4F7; Potency, µM, actives largely listed as inhibitors;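 further: the enzyme is Sfp with the accession as filed and its product quenches rhodamine fluorescence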
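After 15 min at room temperature with compound, 15 nM Sfp received 5 uM rhodamine-CoA plus 12.5 uM BHQ-2-ybbR (50 mM Hepes pH 7.6, 10 mM MgCl2). Rate came from the fluorescence difference over 30 min, ex 525/em 598 nm.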
HP1b binding inh – HTS for Inhibitors of HP1-beta Chromodomain Interactions with Methylated Histone Tails; AID 540317, 2011; AlphaScreen HP1-beta / biotin-H3K9me3 peptide binding; Potency, µM (series often up to 114 µM), actives largely listed as inhibitors; 0.56% of 390,000 active; Chromobox protein homolog 1 (Homo sapiens), P83916; further: nearly all actives have a fitted effect of over 70% in size
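HP1-beta protein (50 nM final) preincubated 30 min at room temperature with biotinylated H3(1-18)K9me3 peptide (50 nM) in PBS pH 7.4, 0.01% Tween-20, then compound added for 30 min. AlphaScreen streptavidin donor/nickel chelate acceptor beads (10 ug/mL final), 30 min dark, luminescence read.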
Hits are given with their value; n = inactive; u = inconclusive; x = no result given; ! = a repeat was not active; [ ] = another dose, or the depositor's remark. The call rests on the fitted dose curve; in most records, active means well fitted curve in the direction sought with a large enough effect; inconclusive means small, poorly fitted or top-dose-only effect, or another doubt; inactive means no such curve, though single readings can be large; an effect the other way counts as inactive or inconclusive.

SMILES	JMJD2A Tudor	L3MBTL1 block	G9a block	BAZ2B block	Sfp inh	HP1b binding inh
CCOC(=O)CSC1=NC(=O)CS1	n	n	u	u	79µM	n
O=C1CC(N2CCN(S(=O)(=O)c3ccc([N+](=O)[O-])cc3)CC2)C(=O)N1c1ccccc1F (stereo not drawn)	n	n	n[12.7 µM]	n	x	n
CC1Cc2cc(S(=O)(=O)CCC(=O)Nc3ccc(F)cc3)ccc2N1C(=O)C1CC1 (stereo not drawn)	n	x	u	n	x	n
Cc1ccc(/C=N/n2cnc3sc(C)c(C)c3c2=O)o1	n	n	n	n	n	n
COc1ccc(C(=O)O)cc1S(N)(=O)=O	n	n	n	n	n	n
COc1cc(/C=C\c2ccc(OC)cc2OC)cc(OC)c1	x	x	x	x	50.1µM	x
CCOC(=O)c1c2c3c(cccc3[nH]c1=O)C(=O)c1ccccc1-2	n	n	56µM	n	n	n
COc1ccc(CN2CCNC(=O)C2CC(=O)N(C)CCC2CCOCC2)cc1OC (stereo not drawn)	n	x	71µM	n	n	n
O=c1cc(-c2ccccc2Cl)oc2c(Br)ccc(O)c12	n	n	56µM!	n	n	n
CC1Cn2cc(C(=O)Nc3cccc(C(F)(F)F)c3)c(=O)c3c(Cl)ccc(c32)O1 (stereo not drawn)	n	x	n	n	x	n
Cc1ccc(NC(=O)Cn2c(=O)n(-c3ccc(CC(=O)NCC4CCCO4)cc3)c(=O)c3ccccc32)cc1 (stereo not drawn)	n	x	n	n	x	n
Cc1nc(NC(=O)c2ccccc2)sc1-c1csc(NCc2ccccc2)n1	u	x	40µM	u	n	n
O=C(COC(=O)C1CC2CCCC(C1)C2=O)NC1CCCCC1 (stereo not drawn)	n	n	n[12.7 µM]	n	x	n
O=C(COC(=O)c1ccccc1Br)NC1CCCC1	n	x	40µM	n	n	n
COc1ccccc1/C=C\C=N\n1c(C2CCCCC2)n[nH]c1=S	n	n	n[0.0925 µM]	u	n	u
COc1cc(C)c(CNC2CCCCC2)cc1C	5µM	x	32µM	u	n	u
Cc1ccc(NC(=S)N(CCCN(C)C)Cc2cc3cc4c(cc3[nH]c2=O)OCO4)c(C)c1	n	n	n	n	n	n
COc1ccc(NC(=O)c2c(NCc3ccc(N(C)C)cc3)sc3c2CCC3)cc1	56µM	x	11µM	32µM	x	u
COc1ccc(-c2nc3c(c4c2C[C@H](c2ccccc2)OC4)CN(C(=O)Nc2cccc(C#N)c2)CC3)c(C)c1	x	x	x	x	n	x
O=C(CNC(=O)c1nc[nH]c1C(=O)NCC(=O)OCc1ccccc1)OCc1ccccc1	u	n	x	u	n	n
Cc1ccc(C(=O)N/C(=C\c2ccc(-c3cccc([N+](=O)[O-])c3)o2)C(=O)NCCCN(C)C)cc1	n	n	50µM	n	n	n
COCc1nnc(NC(=O)CCc2ccccc2)s1	n	n[11.4 µM]	11.2µM	n	n	n
Cc1ccc(NC(=O)O/N=C/c2ccc(N(C)C)cc2)cc1	n	x	n[0.501 µM]	n	n	n
Cc1ccc(NC(=O)CSc2nc(-c3ccc(C(C)(C)C)cc3)nc3cc(=O)[nH]n23)cc1C	n	x	n	n	x	n
O=C(CNCc1ccc(Cl)cc1)Nc1ccc2c(c1)OCCO2	18µM	n	11µM	56µM	n	u
SMILES	JMJD2A Tudor	L3MBTL1 block	G9a block	BAZ2B block	Sfp inh	HP1b binding inh
C=CCOc1ccccc1CN1CCC(Oc2ccc(C(=O)N3CCCCC3)cc2)CC1	n	x	n	n	n	n
O=C(NCc1cccnc1)NC1(C(F)(F)F)Oc2ccccc2O1	n	n	40µM	n	n	n
NC(=O)[C@@H]1CCCNc2c(F)cc([N+](=O)[O-])cc2C(=O)N[C@@H](CO)C(=O)N[C@@H](Cc2ccc(O)cc2)C(=O)N1	n	n	u	n	n	n
O=C(CSc1nc2c(cnn2-c2ccc(F)cc2)c(=O)[nH]1)Nc1ccccc1C(F)(F)F	n	x	n	n	x	n
Cc1[nH]n(-c2ccccc2)c(=O)c1/C=N/O	79µM	n	x	50µM	n	n
CCOc1ccc(NC(=O)COC(=O)c2ccc3ncsc3c2)cc1OCC	n	n	45µM	u	x	n
